# In the OligoGym collection:
# Molecular target: STAP2
# Experiment: pooled miR-30 sensor sort-seq; sequence = guide strand
# Conditions: shRNA
# Also: reference of the scale not given here.
row,Sequence,sensor-assay potency score (higher = more potent)
1,TTCTCATAGTCAACAGCTGGGC,-0.883
2,TAGAGGAAGCCACATCTTGGTT,-1.31
3,TTCTTCTCTAGAAAGCTCTCAT,-0.00657
4,TACCTTGAACTTGATCTCCTGA,0.355
5,TAGCCTAGCACCTTCTCGTAGT,-0.174
6,TCTCATAGTAGTGTGAAGGCAG,0.0304
7,TTCCACGTAGCCTAGCACCTTC,-0.0469
8,TTGAGCTTCTCCACGTGCTGGA,0.441

# Molecular target: STARD13
# Experiment: as above
# Conditions: shRNA
row,Sequence,sensor-assay potency score (higher = more potent)
1,TGACCTTTCAGGTCTATCCTGC,0.102
2,TAGTCGGGAACTTTCATCCTCT,0.0488
3,TATAACTGAGCGTATTGCGGGA,-0.462
4,TTGTTCAACGTATTTAGTCGTC,-0.155
5,TTTGTAGTCGGGAACTTTCATC,-0.697
6,TTGAATTTTAGTCACTAGCTGA,-0.1
7,TATTTCTTCTGTATGACTCGTG,0.941
8,TTGTAGTCTGATCAAATCGCAA,-1.15
9,TTAGTCGTCTGCAAAGAGGTTC,-0.341
10,TTGCTGAATACTTTGAGGCAGG,-0.948
11,ATGAACTTTGGAACTGACCATG,-1.26
12,TTGTCATAGATACTGACTCGGC,-0.87

# Molecular target: STARD3NL
# Experiment: as above
# Conditions: shRNA
row,Sequence,sensor-assay potency score (higher = more potent)
1,TATTACAATAAATAAATCTTTA,-1.13
2,TAAATAAATCTTTATTAGCTGT,-0.476
3,TACTTCAATATATTAAGTCTTT,-0.927
4,TTTGCTAGTAAAAAGGCACTGG,0.563
5,TTGATTAGGAATACAGCACAAG,-0.839
6,TTTCTTCTTCTGCTTCTTGAGG,-0.759
7,TGAAGCATCCTGAACTATCAGG,-0.809
8,TTCAACTTTACTGTCGACAGGG,0.68
9,TTAGCTGTTCAATAAAGCCAGC,-0.902
10,TTGAAATCCAGGAACCACGTCT,0.74
11,TTTAACTCTATTATCCACAGTA,0.804
12,TTTAAATCGAAAAACTGCCAGA,-0.348

# Molecular target: STARD3
# Experiment: as above
# Conditions: shRNA
row,Sequence,sensor-assay potency score (higher = more potent)
1,TTCCACTCGCTGCAGGATCTGG,-1.17
2,TTCCACAGCACCATCCTCTCGG,0.506
3,TTAAGAATCCAGACAAAGGTGC,-0.169
4,TAGGACTTTGAAGTCAAGGAAC,-1.37
5,TTTTCTTCCCAGCAACTTCTTC,-1.04
6,TTGACAATGAGGAATGCACTGG,0.205
7,TTCATTATTCTTCTCAAACTTC,-0.376
8,TGTGTTGGTATTCAGTTCGATG,-1.58
